Measurements as given in PubChem BioAssay AID687038 (Broad Institute, 2013).
Calls of active or inactive are those of the source.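 How the source made its calls: active means curve showing a falling signal whose half-maximal concentration is at most twice the top valid dose; inconclusive means flat curve with a moderate drop, or an unreliable fit; inactive means the rest.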

Test: miR-21 levels after miR-122 inhibitor treatment, dose response, selectivity assay for miR-122 inhibitor project, cell-based, Huh7, RT-qPCR, dry powder (AID 687038)
Conditions: Huh7 miR-21 levels, qRT-PCR, 48 h; series mostly up to 35 µM; relative miR-21 level (fold): at the top concentration

Relative miR-21 level (fold), inactive:
CN1C(=O)c2cc(NC(=O)c3cccc(F)c3)ccc2OC[C@H]2O[C@@H](CC(=O)O)CC[C@H]21 2.53 fold, C[C@@H]1CN([C@H](C)CO)S(=O)(=O)c2ccc(C#Cc3ccncc3)cc2O[C@H]1CN(C)C(=O)C1CCOCC1 0.753 fold, CN1C(=O)c2cc(NC(=O)c3cccc(F)c3)ccc2OC[C@H]2O[C@H](CC(=O)O)CC[C@H]21 0.703 fold, C[C@@H]1CN([C@H](C)CO)S(=O)(=O)c2ccc(C#Cc3ccncc3)cc2O[C@@H]1CN(C)C(=O)C1CCOCC1 0.867 fold, Cc1cc(C(C)(C)C)cc(S(=O)(=O)N2CCOCC2)c1C 0.967 fold, COc1cccc(C(=O)Nc2ccc3c(c2)C(=O)N(C)C[C@@H](OC)[C@@H](C)CN[C@@H](C)CO3)c1 1.21 fold, CN1C(=O)c2cc(NC(=O)c3cccc(F)c3)ccc2OC[C@@H]2O[C@H](CC(=O)O)CC[C@@H]21 0.75 fold, OCc1ccc(-c2nn(Cc3ccccc3)c3ccccc23)o1 1.18 fold, C[C@H]1CN([C@@H](C)CO)C(=O)c2cc(C#Cc3ccccc3F)cnc2O[C@@H]1CN(C)C(=O)C1CCCCC1 0.5 fold, COc1cccc(-c2ccc3c(c2)O[C@H](CN(C)C(=O)C2CCOCC2)[C@H](C)CN([C@@H](C)CO)S3(=O)=O)c1 1.15 fold, CNC[C@@H]1Oc2cc(C#CC3CCCCC3)ccc2S(=O)(=O)N([C@@H](C)CO)C[C@@H]1C 1.32 fold, C[C@H]1CN([C@@H](C)CO)S(=O)(=O)c2ccc(C#Cc3ccncc3)cc2O[C@@H]1CN(C)C(=O)C1CCOCC1 0.89 fold, O=C(CN=C1NS(=O)(=O)c2ccccc21)Nc1ccccc1N1CCCCCC1 2.33 fold, C[C@@H]1CN([C@@H](C)CO)S(=O)(=O)c2ccc(C#Cc3ccncc3)cc2O[C@H]1CN(C)C(=O)C1CCOCC1 0.725 fold, CN1C(=O)c2cc(NC(=O)c3cccc(F)c3)ccc2OC[C@H]2O[C@@H](CC(=O)O)CC[C@@H]21 1.06 fold, Cc1cc(C(C)(C)C)cc(S(=O)(=O)NCCc2ccncc2)c1C 1.35 fold, COCC(=O)N(C)C[C@H]1Oc2cc(-c3ccc(C#N)cc3)ccc2S(=O)(=O)N([C@@H](C)CO)C[C@H]1C 0.872 fold, CN1C(=O)c2cc(NC(=O)c3cccc(F)c3)ccc2OC[C@@H]2O[C@@H](CC(=O)O)CC[C@@H]21 0.771 fold, CCCC#Cc1ccc2c(c1)O[C@H](CN(C)C(=O)c1ccncc1)[C@H](C)CN([C@@H](C)CO)S2(=O)=O 0.809 fold, Nc1ccc(Oc2ccc(Br)cc2)cc1 0.414 fold, CN(CC(=O)Nc1cccc(Cl)c1)S(=O)(=O)c1ccc2c(c1)n(C)c(=O)c(=O)n2C 1.34 fold, COCC(=O)N(C)C[C@H]1Oc2cc(-c3ccc(C#N)cc3)ccc2S(=O)(=O)N([C@H](C)CO)C[C@H]1C 0.916 fold, O=S(=O)(NCCc1ccncc1)c1ccccc1 1.14 fold, Cc1cccc(NC(=O)Nc2ccc3c(c2)C(=O)N(C)[C@@H]2CC[C@H](CC(=O)NCc4ccccc4Cl)O[C@H]2CO3)c1 2.03 fold, CO[C@@H]1CN(C)C(=O)c2cc(NC(=O)c3ccc4c(c3)OCO4)ccc2OC[C@H](C)NC[C@@H]1C 1.07 fold, CN1C(=O)c2cc(NC(=O)c3cccc(F)c3)ccc2OC[C@@H]2O[C@@H](CC(=O)O)CC[C@H]21 1.08 fold [at 30 µM], CN(C)CCN1C(=O)c2cccc3cc(N)cc(c23)C1=O 2.02 fold, C[C@H](CO)N1C[C@H](C)[C@H](CN(C)C(=O)C2CCOCC2)Oc2cc(C#Cc3ccncc3)ccc2S1(=O)=O 0.799 fold, O=C(NCCC1=CCCCC1)c1ccc2c(c1)sc1nc(-c3ccccc3)cn12 0.99 fold, COCC(=O)N(C)C[C@H]1Oc2cc(C#Cc3cccnc3)ccc2S(=O)(=O)N([C@H](C)CO)C[C@H]1C 2.76 fold, Cn1c(=O)c(=O)n(C)c2cc(S(=O)(=O)N3CCOCC3)ccc21 1.13 fold, COc1ccc(S(=O)(=O)N(C)C[C@@H]2Oc3ncc(/C=C/c4ccccc4)cc3C(=O)N([C@@H](C)CO)C[C@@H]2C)cc1 1.54 fold
